An excerpt weighted towards active compounds, which were near 19% of everything screened.
Pf growth 96h = Primary qHTS for delayed death inhibitors of the malarial parasite plastid, 96 hour incubation; P. falciparum luciferase reporter growth, 96 h; Potency, µM (series often up to 28.7 µM), inactives show at the highest dose activity change, negative = inhibition, hits mostly inhibitors; 320,000 tested, 6.9% active; note: potency is the fitted concentration of half-maximal effect; % is set by controls: 0 for no effect and ±100 for the full control effect
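96 h incubation, 37 C, 5% CO2, of luciferase-reporter P. falciparum-infected RBCs (2% hematocrit, 0.05% parasitemia final) with test compounds; endpoint luminescence.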
Lassa entry inh = qHTS for Inhibitors of binding or entry into cells for Lassa Virus; Lassa virus pseudotype entry inhibition, cell reporter; Potency, µM (doses to about 37.9 µM), without a hit: top-dose activity change, negative = inhibition, most hits filed as inhibitors; 300,000 tested, 1.2% active; calls by dose curve; tested in HEK293 cells; note: potency is the fitted concentration of half-maximal effect; % is set by controls: 0 for no effect and ±100 for the full control effect; nearly all actives have a fitted effect of over 50% in size
Marburg entry inh = qHTS for inhibitors of binding or entry into cells for Marburg Virus; Marburg virus pseudotyped entry inhibition, cell reporter; Potency, µM (titrated, usually from 37.8 µM), inactives show at the highest dose activity change, negative = inhibition, hits mostly inhibitors; 300,000 tested, 1.8% active; AID 540276, 2011; calls by dose curve; tested in HEK293 cells; note: potency is the fitted concentration of half-maximal effect; % is set by controls: 0 for no effect and ±100 for the full control effect
Pf growth 48h = Primary qHTS for delayed death inhibitors of the malarial parasite plastid, 48 hour incubation; P. falciparum luciferase growth in erythrocytes, 48 h; Potency, µM (top dose mostly 28.7 µM), for the others: at the top dose activity change, negative = inhibition, most hits filed as inhibitors; 310,000 tested, 5.9% active; note: potency is the fitted concentration of half-maximal effect; % is set by controls: 0 for no effect and ±100 for the full control effect
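Growth was read as firefly luciferase luminescence after a 48 h, 37 C, 5% CO2 exposure of compounds to reporter-bearing P. falciparum cultures (0.1% parasitemia, 2% hematocrit final) in Albumax-supplemented RPMI 1640.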
CHX counter = Cycloheximide Counterscreen for Small Molecule Inhibitors of Shiga Toxin; cell reporter, cycloheximide protein synthesis inhibition counterscreen; max response, %; 300,000 tested, 12% active; AID 2314, 2010; in the data active = max response mostly above about 13%, no sharp cut-off; inactive = mostly below about 14%; note: read at 38.3 µM for the half of the compounds with a filed dose; 0% is about no effect
Shiga toxin inh = A qHTS for Small Molecule Inhibitors of Shiga Toxin. 290,000 tested, 9.2% active. inhibition, % at 38.7 µM. Vero cells, Shiga toxin protein synthesis inhibition reporter; in the data active = inhibition mostly above about 28%, no sharp cut-off; inactive = mostly below about 43%; note: 0% is about no effect
An asterisk follows results filed as active; i = inactive; ? = inconclusive; . = no result given; [ ] = dose if it differs, or a comment. Unless noted, calls come from the whole dose curve; as a rule, active = well fitted inhibition curve with a large enough effect; inconclusive = small, poorly fitted or top-dose-only effect, or another doubt; inactive = no such curve, though single readings can be large or run the other way.

SMILES | Pf growth 96h | Lassa entry inh | Marburg entry inh | Pf growth 48h | CHX counter | Shiga toxin inh
O=[N+]([O-])c1ccc(-c2nc(-c3ccncc3)no2)cc1 | 35.2% | ? | ? | 51.3% | 18.3* | 37.3*
Cc1cn([C@@H](CCCCN)C(=O)NCCCCCCCCCCC(=O)N2CCNCC2)nn1 | 42.7% | . | . | -17.5% | . | .
Cn1c(=O)c2c(nc(CN3CCC(C(N)=O)CC3)n2Cc2c(Cl)cccc2Cl)n(C)c1=O | . | 14.6% | 6.0% | 11.7µM* | 4.0 | -4.9
NC(=O)CC(NC(=O)c1ccccc1)c1ccc(NCc2ccc(F)c(F)c2)c([N+](=O)[O-])c1 (centres undefined) | ? | . | . | ? | -2.7 | -3.3
COc1ccc(N(CC(=O)Nc2ccc(F)c(Cl)c2)S(=O)(=O)c2c(C)noc2C)cc1 | ? | 11.2% | ? | ? | -1.4 | 4.4
Cc1cc(/C=N/N2CCN(C)CC2)c(C)n1-c1ccc(Cl)cc1 | ? | ? | ? | 11.7µM* | 2.0 | 8.6
COc1ccc(CC(=O)Nc2ccc(-c3nc4cc(C)ccc4o3)c(O)c2)cc1OC | 2.4% | -0.4% | 8.5%[46.1 µM] | 15.4% | 32.7* | 70.4
CCOC(=O)c1ccc(N2C(=O)c3n[nH]c(C)c3C2c2ccco2)cc1 (centres undefined) | 27.0%[5.75 µM] | ? | ? | -18.0% | 5.9 | -6.4
O=C(Nc1ccc2sccc2c1)c1ccc(Cl)s1 | 107.4% | . | 0.1% | 25.0% | 33.4* | 39.2*
CCOC(=O)Cn1nc(-c2ccc(Cl)cc2)cc1N | ? | 7.8% | 3.1% | 48.3% | 38.3* | 92.0*
O=C(NCCCN1CCN(c2ccccc2F)CC1)c1ccc2nc(CCc3ccccc3)oc2c1 | . | -24.4%[46.1 µM] | . | . | . | .
Cc1c(C(=O)NCc2ccccc2CN2CCCC2)oc2c(F)cccc12 | ? | . | . | 13.1µM* | . | .
Cc1cccc(-n2ncc3c(NNC(=O)c4ccco4)ncnc32)c1 | -29.6% | . | . | -11.4% | 20.5* | 2.8
Cc1cc(C)cc(OCC(=O)Nc2nc(-c3ccccn3)cs2)c1 | ? | -27.9% | -22.2%[46.1 µM] | ? | . | .
COC(=O)c1nc(Cl)c(Cl)c(N)c1Cl | 24.6% | -2.3% | 3.9%[46.1 µM] | 10.4µM* | 2.7 | -7.1
COC(=O)c1ccccc1SC1CC(=O)N(c2ccccc2)C1=O (centres undefined) | 11.7µM* | ? | 10.3% | -22.4% | 28.5* | 57.1*
Cc1ccc(Nc2nc(N)nc(CN3CCN(Cc4ccc5c(c4)OCO5)CC3)n2)cc1Cl | 101.2%[5.75 µM] | -18.8% | ? | ? | -2.6 | -9.6
CSc1n[nH]c(N)c1S(=O)(=O)c1ccc(Cl)cc1 | 10.2% | . | 4.7% | -0.8% | 4.3 | -12.6
COc1ccc(-c2nc(CN3CCC(C(=O)NC4CC4)CC3)c(C)o2)cc1OC | 17.8% | 11.1%[46.1 µM] | 17.3%[46.1 µM] | 19.9% | -6.1 | -2.5
CCOC(=O)N1CCC(NC(=O)c2cc(S(=O)(=O)N3CCCC3)cn2C)CC1 | 0.415µM* | -3.5% | 2.4% | 7.38µM* | -2.5 | -15.8
O=C(COC(=O)c1ccc2ncsc2c1)Nc1cc(Cl)ccc1F | 49.2% | 8.3% | 23.1% | -3.9% | . | .
CCCc1cc(-c2n[nH]c(=S)n2CC(C)C)cs1 | 5.6% | ? | 25.7% | 10.5% | -1.5 | -7.6
O=C(NCc1cccnc1)c1ccccc1CCc1ccccc1 | 18.7%[1.15 µM] | . | . | -7.2% | -0.5 | -2.2
Cc1nc2c(c(=O)n1CCC1=CCCCC1)c1nc3ccccc3nc1n2/N=C/c1ccco1 | 9.28µM* | -23.5% | ? | 10.4µM* | 8.5 | 53.6
CC(=O)Nc1ccc(NC(=O)CSc2ccc(-c3cccnc3)nn2)cc1 | ? | 2.6% | 21.4% | ? | 1.2 | -3.0
SMILES | Pf growth 96h | Lassa entry inh | Marburg entry inh | Pf growth 48h | CHX counter | Shiga toxin inh
CCCc1cc(=O)[nH]c(SCCOC(=O)c2ccccc2)n1 | 27.7% | ? | -11.3% | . | 6.3 | 7.7
O=C(O)c1ccc2c(c1)C(=O)N(CCc1ccccc1)C2=O | ? | . | . | -8.1% | 1.8 | .
COc1ccc(CN(C(=O)/C=C/C(=O)c2ccc(OC)cc2O)C(C(=O)NC2CCCCC2)c2ccncc2)cc1 (centres undefined) | 5.9% | ? | ? | 11.7µM* | -0.8 | -10.5
Cc1ccc(C(=O)NC(=S)Nc2cccc(NC(=O)c3ccccc3)c2)cc1[N+](=O)[O-] | 39.9% | ? | ? | 23.5% | 3.3 | 6.6
Cc1cc(C)cc(NC(=O)Cn2nnc(C(=O)NCc3ccc4c(c3)OCO4)c2N)c1 | 0.104µM* | -25.9%[46.1 µM] | ? | 32.0% | 6.5 | -12.5
CC1CCN(C(=O)CCCOc2ccc(Cl)cc2)CC1 | 344.6% | -23.0% | 2.0% | 83.1% | 32.7* | 55.1*
CCN(CC)c1ccc(NC(=O)c2ccc3c(c2)c(C)c(C)n3C)cc1 | ? | . | ? | ? | 7.8 | 9.9
Cc1ccc(C)c(N=Nc2nc3ccccc3n2C)c1 | 0.465µM* | ? | ? | 0.522µM* | 46.6* | 76.5*
CCn1c(=N)n(CC(=O)c2ccc(Br)s2)c2ccccc21 | ? | . | . | ? | 1.1 | 4.6
COc1ccccc1Nc1c2ccccc2nc2ccccc12 | 2.33µM* | ? | ? | 7.38µM* | -1.8 | -2.9
COc1ccc(-c2ccc(SCC(=O)c3cccs3)nn2)cc1OC | ? | -9.9% | -3.8% | -34.3%[1.15 µM] | 14.7 | 55.7*
COc1ccccc1OCc1cc(C(=O)N(C)CCC2CCCCO2)no1 (centres undefined) | ? | -5.0% | 8.5% | 7.7% | 58.6* | 126.3*
CC(=O)c1cc2c(cc1NC(=O)c1ccco1)OCCO2 | ? | ? | -5.5%[46.1 µM] | 1.7% | 9.9 | 15.2
CCOC(=O)C1(CC2CCCCO2)CCN(S(=O)(=O)c2ccccc2)CC1 (centres undefined) | ? | . | . | ? | -1.2 | -3.5
CN(c1ccccc1)S(=O)(=O)c1cccc(NC(=O)C2CC(=O)N(Cc3ccccc3)C2)c1 (centres undefined) | ? | . | . | ? | -3.2 | -4.3
CSc1nc2ccc3nc(NC(=O)c4cccs4)sc3c2s1 | ? | 7.4% | -0.1% | -15.7% | 43.5* | 51.4*
COc1c(/C=N/Nc2ccc(C(=O)O)cc2)c(CCN(C)C(C)=O)cc2c1OCO2 | 19.3% | . | . | 15.6% | 25.0* | 69.7*
Cc1c(Cl)cccc1NC(=O)c1cc(-c2cccs2)on1 | . | 3.8%[46.1 µM] | -0.2%[46.1 µM] | . | . | .
Cc1c(C(=O)OCC(C)C)[nH]c2c1C(=O)CC(c1ccco1)C2 (centres undefined) | 0.0% | ? | ? | 11.7µM* | 10.2 | 17.8
CC(=O)Nc1ccc2nc(NC(=O)CCc3ccccc3)sc2c1 | ? | . | . | ? | 26.7* | 56.4*
CCOc1ccc(NC(=S)N(CCc2ccncc2)C(C)C)cc1 | -2.0% | . | . | 25.0% | 15.2 | 11.8
Cc1ccc(C)c(OCc2nc3ccc(S(=O)(=O)Nc4c(C)n(C)n(-c5ccccc5)c4=O)cc3[nH]2)c1 | 5.22µM* | -17.7%[46.1 µM] | 0.0%[46.1 µM] | 11.7µM* | -2.2 | -1.1
CCn1c(SCC(=O)Nc2ccc(OC)c(OC)c2)nnc1-c1cccs1 | ? | -5.0% | ? | -24.2% | -7.8 | -22.0

From PubChem
